The values that follow come from paper PMC4336329 (PLoS ONE, 2015).

Hit rate of the full screen: of about 310,000 compounds, about 14,000 (4.5%) showed an effect of 50% or more. Effects have a minus sign here. This excerpt belongs to a sample that is enriched for strong results.
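Further: peak tail current of the secondary pulse compared with the same well before compound.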

This experiment deals with human ether-à-go-go-related gene (hERG) potassium channel (human, UniProt Q12809). Put plainly: primary screen, population patch clamp on CHO cells stably expressing hERG; higher = less effect of the substance.
human ether-à-go-go-related gene (hERG) potassium channel, sequence (Q12809 whole entry, looked up): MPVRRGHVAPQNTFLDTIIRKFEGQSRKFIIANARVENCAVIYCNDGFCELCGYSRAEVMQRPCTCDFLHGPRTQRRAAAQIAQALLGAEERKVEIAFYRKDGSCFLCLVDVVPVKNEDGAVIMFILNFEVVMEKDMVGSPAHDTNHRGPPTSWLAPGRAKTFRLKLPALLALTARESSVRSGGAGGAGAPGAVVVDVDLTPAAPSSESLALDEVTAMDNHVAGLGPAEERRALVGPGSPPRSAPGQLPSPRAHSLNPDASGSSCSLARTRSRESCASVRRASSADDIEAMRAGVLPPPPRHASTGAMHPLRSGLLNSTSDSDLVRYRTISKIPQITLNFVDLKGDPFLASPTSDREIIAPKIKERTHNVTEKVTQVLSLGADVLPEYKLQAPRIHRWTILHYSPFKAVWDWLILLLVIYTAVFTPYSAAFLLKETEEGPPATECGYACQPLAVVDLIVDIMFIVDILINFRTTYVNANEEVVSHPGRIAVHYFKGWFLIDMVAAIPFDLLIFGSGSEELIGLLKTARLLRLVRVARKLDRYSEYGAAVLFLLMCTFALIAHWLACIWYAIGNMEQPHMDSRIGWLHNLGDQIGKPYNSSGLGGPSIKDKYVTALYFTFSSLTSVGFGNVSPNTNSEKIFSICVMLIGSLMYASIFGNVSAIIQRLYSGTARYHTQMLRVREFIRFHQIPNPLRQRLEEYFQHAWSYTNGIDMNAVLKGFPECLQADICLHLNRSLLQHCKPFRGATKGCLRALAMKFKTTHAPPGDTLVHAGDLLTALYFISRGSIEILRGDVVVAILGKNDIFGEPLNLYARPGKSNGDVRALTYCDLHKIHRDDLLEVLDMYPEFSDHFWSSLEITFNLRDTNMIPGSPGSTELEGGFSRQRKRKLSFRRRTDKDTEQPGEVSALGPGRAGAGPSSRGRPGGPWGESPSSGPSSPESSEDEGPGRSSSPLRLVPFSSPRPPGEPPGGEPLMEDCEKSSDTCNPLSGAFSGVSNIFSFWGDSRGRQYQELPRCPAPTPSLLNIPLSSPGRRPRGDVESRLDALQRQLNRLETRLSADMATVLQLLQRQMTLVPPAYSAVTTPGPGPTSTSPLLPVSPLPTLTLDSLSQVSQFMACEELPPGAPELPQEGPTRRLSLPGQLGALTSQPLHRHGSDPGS
In the case of `CCCNC(=O)c1onc(CSc2cccc(OC)c2)c1C(=O)NCCC`, the “hERG current change (%, negative = inhibition) at 10uM” value is -7.12%.

Take `Cc1ccc(C(=O)NCC(c2ccco2)N2CCc3ccccc3C2)cc1C` (stereo not drawn): the “hERG current change (%, negative = inhibition) at 10uM” value worked out at -5.02%.

As to `CCN1C(=NCCOC)N[C@@H](c2cccs2)C(C(=O)OC)=C1C`, the “hERG current change (%, negative = inhibition) at 10uM” value is recorded as -5.96%.

As to `COc1ccccc1CNC(=O)COC(=O)c1ccc(Cl)c(N)c1`, the “hERG current change (%, negative = inhibition) at 10uM” value was 21.8%.

Turning to `OCCC1CN(Cc2ccc(F)cc2Cl)CCN1CCc1ccccc1` (stereo not drawn), the “hERG current change (%, negative = inhibition) at 10uM” value is -67.4%.

`Cc1ccc(C)c(NS(=O)(=O)c2cc(C(=O)N3CCc4ccccc4C3)ccc2Cl)c1`: the “hERG current change (%, negative = inhibition) at 10uM” value is listed as 8.24%.

For the compound `O=C(CCN1CCN(c2ccc(Cl)cc2)CC1)Nc1ccccc1F`, the “hERG current change (%, negative = inhibition) at 10uM” value came to -34%.

`O=C1CN(C(=O)/C=C/c2ccccc2F)c2ccccc2N1`: the “hERG current change (%, negative = inhibition) at 10uM” value is -2.56%.

As for `COc1ccc(C2c3ccc4ccccc4c3Oc3ncn(CCN4CCOCC4)c(=N)c32)cc1` (stereo not drawn), the “hERG current change (%, negative = inhibition) at 10uM” value is recorded as -74.1%.

As for `Cc1ccc(CNc2ccc3c(c2)ncn3C(C)C)cc1`, the “hERG current change (%, negative = inhibition) at 10uM” value is -78.3%.

`COc1cccc(-c2nc(CS(=O)(=O)CC(=O)NCCc3ccc(OC)cc3OC)c(C)o2)c1`: the “hERG current change (%, negative = inhibition) at 10uM” value is recorded as -13%.

Take `Cn1c(=O)c(=O)n(C)c2cc(S(=O)(=O)N3CCN(Cc4ccccc4)CC3)ccc21`: the “hERG current change (%, negative = inhibition) at 10uM” value was -63.4%.

Regarding `COc1ccc(-c2c(C#N)c(C)nc3c2C(=O)c2ccccc2-3)cc1`, the “hERG current change (%, negative = inhibition) at 10uM” value is -3.8%.

With `Cc1ccc(S(=O)(=O)N2CCC(C(=O)Nc3ccc(C(C)C)cc3)CC2)cc1`, the “hERG current change (%, negative = inhibition) at 10uM” value was determined as -11.5%.

`COc1ccc2cc(CN(CCc3ccccc3)Cc3nnnn3CC3CCCO3)c(=O)[nH]c2c1` (stereo not drawn): the “hERG current change (%, negative = inhibition) at 10uM” value was -31.3%.

For the compound `CC(C)(C)c1ccc(C(=O)N2CCN(c3ccc(N4CCOCC4)nn3)CC2)cc1`, the “hERG current change (%, negative = inhibition) at 10uM” value was -49.3%.

Turning to `Cc1cccc(/C(N)=N/OC(=O)c2ccc(Cl)cc2Cl)c1`, the “hERG current change (%, negative = inhibition) at 10uM” value is reported as 8.46%.

In the case of `Cc1[nH]c2ccccc2c(=O)c1SC(F)(F)C(F)C(F)(F)F` (stereo not drawn), the “hERG current change (%, negative = inhibition) at 10uM” value is recorded as -5.97%.

Regarding `CCCOC(=O)Nc1ccccc1C(N)=O`, the “hERG current change (%, negative = inhibition) at 10uM” value was 4.61%.

Consider `CN(C)C(=S)Nc1ccc([N+](=O)[O-])cc1`, for which the “hERG current change (%, negative = inhibition) at 10uM” value is reported as -0.053%.

Consider `C=CCN1C(=O)c2ccc(C(=O)N3CCN(S(=O)(=O)c4cccc([N+](=O)[O-])c4)CC3)cc2C1=O`, for which the “hERG current change (%, negative = inhibition) at 10uM” value is -30.4%.

Take `O=C(NC1CC(=O)N(c2ccc(Cl)cc2)C1)C1CC1` (stereo not drawn): the “hERG current change (%, negative = inhibition) at 10uM” value is -18.2%.

Consider `O=C(CN(C1CCCCC1)S(=O)(=O)c1ccccc1)NCc1cccnc1`, for which the “hERG current change (%, negative = inhibition) at 10uM” value is -30%.

Regarding `O=C(NCCCN1CCOCC1)c1ccc(-c2ccc(Cl)cc2)o1`, the “hERG current change (%, negative = inhibition) at 10uM” value was -55.1%.

As to `COc1ccc(C(=O)NNC(=O)CN(C)S(=O)(=O)c2ccc(Cl)cc2)c(OC)c1OC`, the “hERG current change (%, negative = inhibition) at 10uM” value is -49.7%.

Regarding `Cc1ccccc1C(=O)NC1CCN(Cc2ccccc2)CC1`, the “hERG current change (%, negative = inhibition) at 10uM” value was determined as -29.1%.

With `O=C(NCCO)/C(=C\c1cccs1)NC(=O)c1cccs1`, the “hERG current change (%, negative = inhibition) at 10uM” value is 18.7%.

As to `Nc1[nH]n2c(=O)cc(-c3ccccc3)nc2c1N=Nc1ccccc1`, the “hERG current change (%, negative = inhibition) at 10uM” value was 11%.

Take `O=C(O)c1ccc2c3c(cccc13)C(=O)N(c1cccc3ccccc13)C2=O`: the “hERG current change (%, negative = inhibition) at 10uM” value was 34.3%.

As to `Cc1cccc(Nc2ncnc(N)c2[N+](=O)[O-])n1`, the “hERG current change (%, negative = inhibition) at 10uM” value is 17.8%.

For `CC(=O)Nc1ccc(S(=O)(=O)Nc2c(NC3CCCCC3)c3ccccc3oc2=O)cc1`, the “hERG current change (%, negative = inhibition) at 10uM” value is reported as 7.19%.

With `COc1ccc(Cn2c(=O)[nH]c3cc(C(=O)Nc4ccccc4C)ccc32)cc1`, the “hERG current change (%, negative = inhibition) at 10uM” value was determined as 2.66%.

Consider `COc1cc(/C=N\NC(=O)c2ccc(Cn3nc([N+](=O)[O-])c(Cl)c3C)o2)ccc1O`, for which the “hERG current change (%, negative = inhibition) at 10uM” value was -70.4%.

Take `N=c1c(C(=O)NCC2CCCO2)cc2c(=O)n3ccccc3nc2n1C1CCCCC1` (stereo not drawn): the “hERG current change (%, negative = inhibition) at 10uM” value is -77.3%.

As for `Cc1cc(C(=O)NC(=S)Nc2cccc(NC(=O)C(C)C)c2)ccc1[N+](=O)[O-]`, the “hERG current change (%, negative = inhibition) at 10uM” value is reported as 3.95%.

Turning to `CCOC(=O)C(CC)(CCC(=O)O)c1csc(Nc2ccc(C)cc2)n1` (stereo not drawn), the “hERG current change (%, negative = inhibition) at 10uM” value is 16.5%.

In the case of `CCN1CCN(C(=S)Nc2ccc3nc4n(c(=O)c3c2)CCCCC4)CC1`, the “hERG current change (%, negative = inhibition) at 10uM” value was 1.83%.

For the compound `Cc1[nH][nH]c(=O)c1N=Nc1ccc(Cl)cc1`, the “hERG current change (%, negative = inhibition) at 10uM” value was 2.19%.

Turning to `C=CCNc1nnc(Cc2ccc(C(C)C)cc2)c(=O)[nH]1`, the “hERG current change (%, negative = inhibition) at 10uM” value was found to be -0.924%.

As to `O=C1NC(=O)C(CCc2ccncc2)(CCc2ccncc2)C(=O)N1CCc1ccc(F)cc1`, the “hERG current change (%, negative = inhibition) at 10uM” value is -68.5%.

For the compound `Nc1nc(Nc2cccc(F)c2)nc(N2CCOCC2)c1[N+](=O)[O-]`, the “hERG current change (%, negative = inhibition) at 10uM” value was -26.7%.

Consider `CCOC(=O)CSc1ncnc2c(C(=O)OCC)c3n(c12)CCC3`, for which the “hERG current change (%, negative = inhibition) at 10uM” value is recorded as -62.6%.

For the compound `O=C(CCN1C(=O)C2C3C=CC(C3)C2C1=O)N1CCN(c2ccccc2Cl)CC1` (stereo not drawn), the “hERG current change (%, negative = inhibition) at 10uM” value is reported as -57.2%.

On to `CCC(C(=O)N1CCN(c2ccccn2)CC1)n1nc(C)n2c(cc3occc32)c1=O` (stereo not drawn), for which the “hERG current change (%, negative = inhibition) at 10uM” value worked out at -5.95%.

For `COc1cccc(CNC(=O)CCC2CCCN(C(=O)c3cc4ccccc4o3)C2)c1` (stereo not drawn), the “hERG current change (%, negative = inhibition) at 10uM” value is reported as -47.7%.

With `CCOC(=O)C1CCN(C(=O)Nc2ccc3oc(C)nc3c2)CC1`, the “hERG current change (%, negative = inhibition) at 10uM” value was 7.35%.

Take `Cc1ccc(/C=C/C(=O)NCc2ccccn2)o1`: the “hERG current change (%, negative = inhibition) at 10uM” value is -26.4%.

In the case of `CCOc1ccc(OCC)c(NC(=O)CN2CCN(C(=O)c3ccco3)CC2)c1`, the “hERG current change (%, negative = inhibition) at 10uM” value was -59%.

Take `O=C(c1cccc(F)c1)N1CCc2ccccc2C1`: the “hERG current change (%, negative = inhibition) at 10uM” value was -7.14%.

Regarding `O=C(CSc1cccc[n+]1[O-])c1cc2ccccc2o1`, the “hERG current change (%, negative = inhibition) at 10uM” value was -4.46%.

As for `Cc1c(O)ccc2c(CN(C)Cc3ccccc3)cc(=O)oc12`, the “hERG current change (%, negative = inhibition) at 10uM” value came to 10.2%.

For `CN(CC(=O)Nc1ccncc1)S(=O)(=O)c1ccc(Cl)cc1`, the “hERG current change (%, negative = inhibition) at 10uM” value is -5.97%.

Take `O=C(NC1CCCCC1)C1CC=CCC1C(=O)OCC(Cl)=C(Cl)Cl` (stereo not drawn): the “hERG current change (%, negative = inhibition) at 10uM” value was -20.7%.

`O=C(NCC(O)CO)c1csc(Nc2cccc3ccccc23)n1` (stereo not drawn): the “hERG current change (%, negative = inhibition) at 10uM” value was -2.43%.
